Test results reported in PubChem BioAssay AID689 (Sanford-Burnham Center for Chemical Genomics, 2007).
In all, about 62,000 compounds went through this assay and about 80 (0.1%) were called active. How the calls were made is not given here. A selection follows. Entries with a potency or affinity are not part of this list.

biological target: Ephrin type-A receptor 4 (Mus musculus) (UniProt Q03137); assay: inhibitors of EphA4 binding to KYL peptide, primary screen, biochemical, colorimetric, mouse EphA4 (AID 689); settings: EphA4-AP binding to KYL peptide, pNPP A405, at 10 µM, stronger effect = higher value
Sequence (Q03137 whole entry, looked up): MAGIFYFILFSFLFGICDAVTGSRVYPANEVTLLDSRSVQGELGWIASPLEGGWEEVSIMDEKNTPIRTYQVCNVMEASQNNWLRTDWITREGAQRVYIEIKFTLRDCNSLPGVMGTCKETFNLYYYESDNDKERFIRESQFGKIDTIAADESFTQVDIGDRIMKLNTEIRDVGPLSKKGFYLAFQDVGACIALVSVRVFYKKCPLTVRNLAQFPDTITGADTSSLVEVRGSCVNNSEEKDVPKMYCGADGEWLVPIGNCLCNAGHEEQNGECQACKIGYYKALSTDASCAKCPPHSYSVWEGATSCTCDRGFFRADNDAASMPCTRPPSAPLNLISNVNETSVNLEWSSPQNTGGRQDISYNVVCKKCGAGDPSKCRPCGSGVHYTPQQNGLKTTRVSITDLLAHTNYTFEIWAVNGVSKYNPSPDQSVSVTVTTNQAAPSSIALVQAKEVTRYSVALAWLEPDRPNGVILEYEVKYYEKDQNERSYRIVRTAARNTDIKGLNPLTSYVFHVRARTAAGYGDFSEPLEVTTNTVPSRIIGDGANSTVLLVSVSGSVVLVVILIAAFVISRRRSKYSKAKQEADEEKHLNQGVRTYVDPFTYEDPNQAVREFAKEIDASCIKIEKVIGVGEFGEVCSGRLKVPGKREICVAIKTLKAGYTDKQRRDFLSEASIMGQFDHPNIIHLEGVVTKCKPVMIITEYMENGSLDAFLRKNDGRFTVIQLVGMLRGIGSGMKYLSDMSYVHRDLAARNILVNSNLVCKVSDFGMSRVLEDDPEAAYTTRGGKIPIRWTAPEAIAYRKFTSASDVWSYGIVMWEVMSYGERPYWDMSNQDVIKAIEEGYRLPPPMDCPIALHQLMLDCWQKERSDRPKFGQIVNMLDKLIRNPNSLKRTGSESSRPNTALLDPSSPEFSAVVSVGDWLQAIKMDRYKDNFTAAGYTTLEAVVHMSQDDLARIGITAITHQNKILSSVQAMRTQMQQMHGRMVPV

inhibition, inactive:
CCOC(=O)C(O)(CCC(O)(C(=O)OCC)C(=O)OCC)C(=O)OCC -4.3%
O=C1CCC(C23CC4CC(CC(C4)C2)C3)=NN1 -8.4% [this sample at 5 µg/mL]
Cc1nc(-c2ccc(O)c(O)c2)cs1 1.8%
Oc1ccc(-c2cn3c(n2)SCC3)cc1 4.1%
Cc1onc(-c2ccccc2Cl)c1C(=O)Nc1ccc(N2CCOCC2)cc1 1.6%
O=C1c2nc3ccccn3c2C(=O)N1Cc1ccccc1 6.8%
Cc1ccc(N(CC(=O)N/N=C/c2ccco2)S(=O)(=O)c2ccccc2)cc1 15.6%
CCOc1ccc(S(=O)(=O)N(CC(=O)O)c2ccccc2)cc1 0.2%
Cc1ccc(-c2nc3ncccc3o2)cc1NC(=O)COc1ccccc1 4.8%
CCOC(=O)c1cnc2c(OC)cccc2c1N1CCN(c2ccccc2OC)CC1 3.2%
Cc1cccc(Cn2cc(/C=C/[N+](=O)[O-])c3ccccc32)c1 40.7%
O=[N+]([O-])/C=C/c1cn(Cc2ccc(F)cc2)c2ccccc12 30.9%
Cc1ccc(NC(=O)N2Cc3ccccc3CC2C(=O)NC(C)(C)C)cc1 (stereo not drawn) 1%
CNc1ccc(Br)cc(C(=O)/C=C/c2ccc3c(c2)OCO3)c1=O 32.2%
O=C(/C=C/c1ccc2c(c1)OCO2)c1ccc(Br)cc1 3.2% [this sample at 5 µg/mL]
CCOC(=O)c1sc(NC(NC(=O)c2ccco2)(C(=O)OC)C(F)(F)F)nc1C (stereo not drawn) 4.3%
CCN1/C(=C/C(C)=O)Sc2ccccc21 -0.8% [this sample at 5 µg/mL]
CCN1/C(=C/c2ccc3ccccc3[n+]2CC)C=Cc2ccccc21 2%
Cn1c(=O)[nH]c(=O)c2c1nc(CN1CCN(c3cccc(Cl)c3)CC1)n2CCN1CCOCC1 8.6%
O=C(c1sc2ccccc2c1Cl)N(Cc1ccco1)C1CCS(=O)(=O)C1 (stereo not drawn) -4.2%
COc1ccccc1C1C(C(N)=O)=C(C)Nc2nc(-c3ccccc3Cl)nn21 (stereo not drawn) -24.8%
Cc1cc(/C=C2\SC(=S)NC2=O)c(C)n1C1CC1 9.1%
Cc1cc(C=C2C(=O)N(C)C(=O)N(C)C2=O)c(C)n1C 3.4% [this sample at 5 µg/mL]
O=C(c1ccccc1)N1CCN(C(=O)C23CC4CC(CC(C4)C2)C3)CC1 -9.8%
O=C1c2ccccc2NC(c2ccc(Cl)c(Cl)c2)N1Cc1ccccc1 (stereo not drawn) 7.9% [this sample at 5 µg/mL]
Cc1ccc(C)c(S(=O)(=O)Nc2ccccc2)c1 5.9% [this sample at 5 µg/mL]
CCOc1cc(C(=S)N2CCOCC2)ccc1OS(=O)(=O)c1ccc(NC(C)=O)cc1 -6.9%
Cc1cccc(C)c1NC(=O)CSc1nnc(-c2ccoc2C)n1C -4.3%
Cc1occc1-c1nnc(SCC(=O)c2c[nH]c3ccccc23)n1C 0.9%
Cn1c(SCC(=O)NC2CCCC2)nc2cccnc21 -0.5%
Cc1c(C(=O)NCCc2ccccc2)oc2ccc(S(=O)(=O)N3CCC4(CC3)OCCO4)cc12 -4.2%
COc1ccc(CNC(=O)c2ccc(S(=O)(=O)N3CCCC3)cc2)cc1OC -5.4%
Cc1cc2cc(CNC(=O)C3CC3)ccc2n1C -5.8%
COc1ccccc1NC(=O)Cc1csc(N)n1 3.7%
CCCCN(CCCC)c1nc2ccccc2nc1C(C#N)C(=O)NCCCOC (stereo not drawn) 13.6%
CCCCN(C)C/C(O)=C(\C#N)c1nc(-c2ccccc2)cs1 -4.9%
Cc1c(NC(=O)c2ccc(CSc3ccc(Cl)cc3)cc2)c(=O)n(-c2ccccc2)n1C -7.2% [this sample at 5 µg/mL]
Cc1ccc2c3c1C(=O)C(=O)N3C(C)(C)CC2C (stereo not drawn) -4.8%
O=C(COc1ccc(Cl)cc1)N(c1ccccc1)c1ccccc1 5.1% [this sample at 5 µg/mL]
Cc1cccc(OCC(=O)N/N=C/c2cn[nH]c2-c2ccc(Cl)c(Cl)c2)c1 -6.5%
CCOC(=O)c1ccc(COC(=O)c2ccc3c(c2)-c2ccccc2C3=O)cc1 -10.7%
CCOC(=O)c1c(C)nc2c(c1-c1ccccc1)C(=O)c1ccccc1-2 -4.1%
CC(CCc1ccccc1)NC(=O)c1cncc(Br)c1 (stereo not drawn) 1.4%
CCOC(=O)c1c(C)oc2c1c(C=NCC1CCCO1)c(O)c1ccccc12 (stereo not drawn) -5.6%
CCOC(=O)c1c(C)oc2c1c1c(c3ccccc32)OCN(Cc2ccccn2)C1 4.9%
Cn1c(NCc2c[nH]c3ccccc23)nc2ccccc21 -8.4%
CCOC(=O)c1csc(NC(=O)CSc2nnnn2CC)n1 -8.3%
Cc1ccc(S(=O)(=O)N2CCSC2c2ccco2)cc1 (stereo not drawn) -2%
CCOCCCn1c(SCC(=O)NCc2ccco2)nc2c(sc3ccccc32)c1=O 7.8%
Oc1c(C(Nc2ccccn2)c2ccccn2)ccc2cccnc12 (stereo not drawn) 6.9%
Cc1ccc2ccc(C(Nc3ccccn3)c3ccccc3)c(O)c2n1 (stereo not drawn) 18.4%
CC(=NCCc1ccccc1)C1=C(O)CCC1=O -2.3%
COc1ccccc1NC(=O)CSc1nnc(-c2ccco2)n1Cc1ccco1 -25.5%
COc1cccc(-c2nnc3sc(-c4ccccn4)nn23)c1 -6.2%
Cn1c(=O)oc2cc(S(=O)(=O)N3CCN(c4cccc(Cl)c4)CC3)ccc21 -5.3%
O=C1/C(=C/c2ccc(I)o2)SC(=S)N1Cc1ccccc1 -12.6% [this sample at 5 µg/mL]
Cc1ccc(/C=C2\SC(=S)N(Cc3ccccc3)C2=O)o1 -10.8%
O=C(c1coc(=O)c(Br)c1)N1CCCc2ccccc21 21.7%
CC1(C)CC(NC(=O)c2coc(=O)c(Br)c2)CC(C)(C)N1 -9.8%
O=C(CSCc1ccccc1Cl)NNC(=S)Nc1ccccc1 -12.3%
COc1cc(/C=C2/SC(=S)N(CC(=O)Nc3cccc(C(=O)O)c3)C2=O)cc(OC)c1OC -3.5% [this sample at 5 µg/mL]
CCOc1cc(/C=C2\SC(=S)N(Nc3ccccc3)C2=O)ccc1O 16.9%
COc1cc(/C=C2\SC(=S)N(Nc3ncc(C(F)(F)F)cc3Cl)C2=O)ccc1O 46.2%
O=C1/C(=C/c2ccc(F)cc2)SC(=S)N1Nc1ncc(C(F)(F)F)cc1Cl -6.5%
CC(=O)NCCNC(=O)[C@H](Cc1ccccc1)NC(=O)c1cccs1 -9%
CC1CC(C)CN(CC(C)(C)NS(=O)(=O)c2ccc(Cl)cc2)C1 (stereo not drawn) -13.3%
CC(C)C1Cc2c(C#N)c(N)n(C)c(=S)c2CO1 (stereo not drawn) -8%
CCC1(C)Cc2c(C#N)c(N)sc(=S)c2CO1 (stereo not drawn) 44.1%
O=C1NC(=S)N(c2ccc(F)cc2)C(=O)C1=Cc1ccc([N+](=O)[O-])s1 31.5% [this sample at 5 µg/mL]
O=C(O)CSc1nnc(-c2ccccc2)o1 -16.7%
CCSc1nnc(-c2ccncc2)o1 -3%
COC(=O)c1cccnc1NC(=S)NNC(=O)c1ccncc1 1.4%
CC1=NN(c2ccc(Br)cc2)C(=O)/C1=C/c1cccs1 -1.8%
O=C1N=C(c2ccccc2)S/C1=C\c1cccs1 5.5%
CCCCC(=O)Nc1cccc(NC(=O)c2ccc(Br)cc2)c1 -0.2%
Cc1cc(C)c2nc(N3CCCN(C(=O)c4cnccn4)CC3)c(C#N)cc2c1 11.5%
Cc1cc(C)c2nc(N3CCN(C)CC3)c(C#N)cc2c1 8.1%
Cc1ccc(N2CCCn3c2nc2c3c(=O)n(CCN3CCOCC3)c(=O)n2C)cc1 -11%
N=c1oc2ccccc2cc1-c1nc2ccccc2c(=O)[nH]1 5.9%
O=C(/C=C/c1ccc(OCc2ccccc2)cc1)c1ccc(Br)cc1 -5.6% [this sample at 5 µg/mL]
O=C(/C=C/c1ccc(OCc2ccccc2)cc1)c1cccc(Br)c1 14.7% [this sample at 5 µg/mL]
CC(C)(C)C1=C(C#N)C(c2ccc3c(c2)OCO3)C(C#N)=C(N)O1 (stereo not drawn) 5%
CCC1=NN2C(=N)/C(=C/c3ccc(OCc4ccccc4)cc3)C(=O)N=C2S1 0.6% [this sample at 5 µg/mL]
